Assay results published in PubChem BioAssay (NCI).
The panel holds about 83,000 compounds, 20% with a hit somewhere; the sample as a whole holds those more often.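 Testing used 96-well plates and a 48-hour single-concentration exposure. Example: -40 means 40% of the starting cells died.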 A number with no mark means an inactive call. Active and inactive are the calls of the source. How the source made its calls: active means growth percent below 10; inactive means the rest.

Columns and labels:
Assay in all cases: NCI-60 one-dose screen, 48 h (100 = growth as untreated, 0 = no growth, -100 = all killed)
Conditions in all cases: 10 µM unless noted
DU-145 prostate = test system: DU-145 prostate
K-562 leukemia = test system: K-562 leukemia
MALME-3M melanoma = test system: MALME-3M melanoma
MDA-MB-231 breast = test system: MDA-MB-231 breast
RXF 393 renal = test system: RXF 393 renal
SF-268 CNS = test system: SF-268 CNS
SF-295 CNS = test system: SF-295 CNS
SF-539 CNS = test system: SF-539 CNS
UACC-257 melanoma = test system: UACC-257 melanoma
M14 melanoma = test system: M14 melanoma

Row | Compound | growth (DU-145 prostate) | growth (K-562 leukemia) | growth (MALME-3M melanoma) | growth (MDA-MB-231 breast) | growth (RXF 393 renal) | growth (SF-268 CNS) | growth (SF-295 CNS) | growth (SF-539 CNS) | growth (UACC-257 melanoma) | growth (M14 melanoma)
1 | COC1=C[C@]23CCC(=O)N2CCc2cc4c(cc2[C@@H]3[C@@H]1OC(=O)[C@H](C)O)OCO4 | 31.7% | 7.08% (active) | -28.6% (active) | 61.8% | 5.61% (active) | 66.2% | 29.7% | -34.5% (active) | 27.9% | 10.4%
2 | Cc1cc(C)cc(NC(=O)Cn2cc(COn3nnc4ccccc43)nn2)c1 | 111% | 102% | 108% | 106% | 122% | 116% | 110% | 99.6% | 101% | 106%
3 | COc1ccc2oc(=O)c(C3(C)NC(=O)c4c(/C=C/C(=O)OC(C)(C)C)cccc4N3)cc2c1 (stereo not given) | 69.5% | 25.5% | 40.5% | 49.1% | 40.3% | 58.1% | 39.3% | 67.6% | 32.6% | 48.7%
4 | S=c1c2ccccc2nc2n1CCc1c-2[nH]c2ccccc12 | 68.1% | 57.8% | 54.2% | 40.8% | 28.7% | 57.7% | 63.4% | 43.4% | 66.1% | 70.1%
5 | CCOC(=O)c1ccc(Nc2nc(NN)nc(-c3ccc(OC)cc3)c2C#N)cc1 | 113% | 1.69% (active) | 92.4% | 85.1% | 124% | 98.2% | 111% | 110% | 46% | 71.6%
6 | COc1c(F)ccc(C(=O)Nc2ccc3nc(NC(=O)C4CCCN(S(=O)(=O)c5cccc(Br)c5)C4)sc3c2)c1F (stereo not given) | 91.4% | 60.2% | 99.4% | 90.7% | -3.33% (active) | 69.7% | 84.5% | 74.5% | 92.4% | 87.2%
7 | NS(=O)(=O)c1ccc(CCNC(=O)CSc2ccc(-c3ccc(Br)cc3)nn2)cc1 | 71.1% | 36% | 75.9% | 85.2% | 87.7% | 72.5% | 59.9% | 79.2% | 38.5% | 77%
8 | O=c1oc2ccc(Br)cc2cc1C1=CSc2nc3sc4c(c3c(=O)n2N=C1)CCCC4 | 107% | 97.1% | 89% | 88.2% | 167% | 101% | 101% | 100% | 90.9% | 92.4%
9 | Cn1cc(NC(=O)c2cc(NC(=O)c3ccc(C#Cc4ccccc4)cc3)cn2C)cc1C(=O)NCCCN1CCOCC1 | 56.4% | -41.5% (active) | -84.8% (active) | 4.99% (active) | -4.28% (active) | 63.2% | -81.9% (active) | -85.5% (active) | -28.8% (active) | -86.4% (active)
10 | C=C1CC[C@@H]2[C@]3(C)COC(c4cn[nH]c4-c4ccc(Br)cc4)O[C@@H]3CC[C@@]2(C)[C@@H]1C/C=C1/C(=O)OCC1O (stereo not given in full) | -78.6% (active) | 7.76% (active) | -70.7% (active) | -65.8% (active) | -89.1% (active) | -13.3% (active) | -65.6% (active) | -94.4% (active) | -71.4% (active) | -69.5% (active)
11 | CC(=O)Nc1cccc(-c2nc3cc(-c4ccc(O)cc4)ccc3n2C)c1 | 56.5% | 35.4% | -4.44% (active) | 49.1% | 81.3% | 42.8% | 26% | 57.2% | -3.29% (active) | 24.5%
12 | O=C(COc1ccc(NC(=O)Nc2ccc(Cl)cc2)cc1)N/N=C/c1ccccc1 | -23.9% (active) | -15.2% (active) | -90.8% (active) | -87.9% (active) | -85.2% (active) | -55.2% (active) | -96.6% (active) | -95.3% (active) | -36.6% (active) | -66.1% (active)
13 | CCCSc1nc(Nc2ccc(S(N)(=O)=O)cc2)c(C#N)c(-c2cc(OC)c(OC)c(OC)c2)n1 | 26.2% | 2.89% (active) | -2.83% (active) | 43.9% | -2.49% (active) | 45.2% | 14.1% | 37% | 42% | 18.3%
14 | COc1cc2c(c(OC)c1OC)C(=O)CC(c1cccc(NC(=O)c3cccc(NC(=O)[C@H](C)NC(=O)OC(C)(C)C)c3)c1)O2 (stereo not given in full) | 61.7% | 40.7% | 70.3% | 69% | 90% | 53.6% | 65.9% | 85.2% | 77% | 76%
15 | CCCCCCCCc1ccc(C(=O)Nc2ccc(C)cc2C(=O)O)cc1C | 105% | 71.2% | 96.5% | 98.1% | 109% | 99.9% | 73.6% | 99.1% | 95% | 99.9%
16 | Cc1ccc(-n2c(-c3cc4ccccc4nc3Cl)noc2=O)cc1 | 105% | 30.6% | 93.3% | 63.6% | 92.4% | 86.7% | 76.1% | 84% | 95% | 72.7%
17 | COc1ccc2oc3c4[nH]c5ccccc5c4c4c(c3c2c1)C(=O)N(C(=O)OC(C)(C)C)C4=O | 6.06% (active) | 3.78% (active) | -24.9% (active) | 8.48% (active) | -0.96% (active) | 4.9% (active) | -26.7% (active) | -24.8% (active) | -52.9% (active) | -44.6% (active)
18 | CN(C)c1ccnc(CNCCSC2(c3ccc(C(F)(F)F)cc3)c3ccccc3C=Cc3ccccc32)c1 | 3.69% (active) | -11.1% (active) | -89.7% (active) | -48% (active) | -26.7% (active) | 7.1% (active) | -90.6% (active) | -96.8% (active) | -20.6% (active) | -74.7% (active)
19 | O=C1CCCc2cc(OCC(=O)N3CCCCC3)ccc2N1 | 122% | 106% | 102% | 105% | 110% | 108% | 99% | 101% | 111% | 116%
20 | COc1cc(C2CC(c3cc(OC)c(OC)c(OC)c3)=Nc3c(N)nc(N)nc3N2)ccc1Oc1nc(NCCO)nc(N2CCOCC2)n1 (stereo not given) | 114% | 91.1% | 98.5% | 102% | 105% | 93.8% | 101% | 97.5% | 105% | 102%
21 | CCCCc1c(Nn2cnnn2)no[n+]1[O-] | 56.2% | 28.2% | 68.7% | 49.3% | 39.5% | 82.2% | 56.9% | 57% | 68.5% | 68.1%
22 | CNS(=O)(=O)c1ccc(Nc2ccc(C(F)(F)F)cc2)c(-c2cn(C)cn2)c1 | 62.3% | 21.5% | 68.1% | 60.3% | 52.1% | 41.5% | 43.7% | 64.4% | 64% | 49.8%
23 | CCCS(=O)(=O)N1CCCC(C(=O)Nc2nc3ccc(NC(=O)c4ccc(F)c(OC)c4F)cc3s2)C1 (stereo not given) | 72.7% | 27.6% | 52.7% | 62.9% | 8.45% (active) | 56.9% | 23% | 47.2% | 25.2% | 56.7%
24 | COc1ccc(NC(=O)Cn2c(O)c(N=Nc3ccc(S(N)(=O)=O)cc3)c3ccccc32)cc1 | 82.4% | 40.8% | 29.8% | -22.1% (active) | 82.7% | 69.1% | 22.1% | 23.4% | 67% | 27.4%
25 | COc1cc2oc(-c3cccc(C(=O)Nc4ccc(Cl)cc4)c3)cc(=O)c2c(OCCNC(=O)[C@H](CCC(=O)OC(C)(C)C)NC(=O)OC(C)(C)C)c1OC | 108% | 81.5% | 106% | 85.4% | 84.3% | 81.8% | 94.5% | 87.8% | 107% | 106%
26 | C#CCOc1ccc(/C=N/Nc2nc(-c3ccc(Cl)cc3)cs2)cc1OC | 81.5% | 26.2% | 91.6% | 77.1% | 27.1% | 73.8% | 77.4% | 70.6% | 45.5% | 61.1%
